Measurements published in PubChem BioAssay (NCI).
Values joined by “and” are separate entries in the source; they are usually repeats but may differ in a detail not shown here. Equal values may be shown once. About 83,000 compounds went through this panel and 20% of them were active in at least one assay; those are over-represented in the sample as a whole.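 Percent growth is the endpoint: 0 to 100 indicates growth inhibition (40 means 60% inhibition), 0 means no net growth, and negative values indicate cell death.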 Unmarked numbers belong to inactive results. Active and inactive are the calls of the source. Rule for the calls: active = growth percent below 10; inactive = the rest.

Assays:
Test in all cases: NCI-60 one-dose screen, 48 h (100 = growth as untreated, 0 = no growth, -100 = all killed)
NCI-H226 lung = tested on: NCI-H226 lung
NCI-H322M lung = tested on: NCI-H322M lung
HOP-62 NSCLC = tested on: HOP-62 NSCLC
NCI-H460 lung = conditions: 10 µM
HOP-92 NSCLC = tested on: HOP-92 NSCLC
NCI-H522 lung = tested on: NCI-H522 lung
A549/ATCC NSCLC = tested on: A549/ATCC NSCLC
786-0 renal = tested on: 786-0 renal
COLO 205 colon = tested on: COLO 205 colon
DU-145 prostate = tested on: DU-145 prostate
K-562 leukemia = tested on: K-562 leukemia
MALME-3M melanoma = tested on: MALME-3M melanoma
MDA-MB-231 breast = tested on: MDA-MB-231 breast
RXF 393 renal = tested on: RXF 393 renal
SF-268 CNS = tested on: SF-268 CNS
SF-295 CNS = tested on: SF-295 CNS
SF-539 CNS = tested on: SF-539 CNS
UACC-257 melanoma = tested on: UACC-257 melanoma
M14 melanoma = tested on: M14 melanoma
NCI-H23 lung = conditions: 10 µM

## NNc1ccc2ccccc2c1
NCI-H226 lung; 10 µM
  growth: 87.3% and 85.8%
NCI-H322M lung; 10 µM
  growth: 83% and 97.3%
HOP-62 NSCLC; 10 µM
  growth: 81.1% and 97.4%
NCI-H460 lung
  growth: 105%
HOP-92 NSCLC; 10 µM
  growth: 97% and 95.6%
NCI-H522 lung; 10 µM unless noted
  growth: 79.5% and 98.6%
A549/ATCC NSCLC; 10 µM
  growth: 102% and 106%
786-0 renal; 10 µM
  growth: 99.8% and 98.3%
COLO 205 colon; 10 µM
  growth: 94% and 109%
DU-145 prostate; 10 µM unless noted
  growth: 98.5% and 111%
K-562 leukemia; 10 µM
  growth: 86% and 115%
MALME-3M melanoma; 10 µM
  growth: 90.1% and 96.8%
MDA-MB-231 breast; 10 µM
  growth: 68.7% and 90.1%
RXF 393 renal; 10 µM unless noted
  growth: 122% and 98.9%
SF-268 CNS; 10 µM
  growth: 75.8% and 96.8%
SF-295 CNS; 10 µM
  growth: 95.8% and 102%
SF-539 CNS; 10 µM
  growth: 86% and 100%
UACC-257 melanoma; 10 µM
  growth: 107% and 105%
M14 melanoma; 10 µM
  growth: 89.6% and 96.8%

## COc1cccc2c1C(=O)c1c(O)c3c(c(O)c1C2=O)C[C@@](O)(C(C)=O)C[C@@H]3OC1CC(N)C(O)C(C)O1 (stereo not given in full)
NCI-H23 lung
  growth: -40.5% (active)
NCI-H226 lung; 10 µM
  growth: -6.94% (active)
NCI-H322M lung; 10 µM
  growth: 3.64% (active)
HOP-62 NSCLC; 10 µM
  growth: -26.1% (active)
NCI-H460 lung
  growth: -25.3% (active)
HOP-92 NSCLC; 10 µM
  growth: -25.2% (active)
NCI-H522 lung; 10 µM unless noted
  growth: -52% (active)
A549/ATCC NSCLC; 10 µM
  growth: -29.9% (active)
786-0 renal; 10 µM
  growth: -18.5% (active)
COLO 205 colon; 10 µM
  growth: -54.3% (active)
DU-145 prostate; 10 µM unless noted
  growth: -11.4% (active)
K-562 leukemia; 10 µM
  growth: -49.5% (active)
MALME-3M melanoma; 10 µM
  growth: -77.1% (active)
MDA-MB-231 breast; 10 µM
  growth: -17.9% (active)
RXF 393 renal; 10 µM unless noted
  growth: -46.9% (active)
SF-268 CNS; 10 µM
  growth: -14.5% (active)
SF-295 CNS; 10 µM
  growth: -26.9% (active)
SF-539 CNS; 10 µM
  growth: -70.9% (active)
UACC-257 melanoma; 10 µM
  growth: -33.3% (active)

## COc1ccc(CC(=O)c2ccc(O)cc2O)cc1
NCI-H226 lung; 10 µM
  growth: 133%
NCI-H322M lung; 10 µM
  growth: 122%
HOP-62 NSCLC; 10 µM
  growth: 88.4%
NCI-H460 lung
  growth: 115%
HOP-92 NSCLC; 10 µM
  growth: 94.4%
NCI-H522 lung; 10 µM unless noted
  growth: 4.52% (active)
A549/ATCC NSCLC; 10 µM
  growth: 109%
786-0 renal; 10 µM
  growth: 96.5%
COLO 205 colon; 10 µM
  growth: 207%
DU-145 prostate; 10 µM unless noted
  growth: 138%
K-562 leukemia; 10 µM
  growth: 98.7%
MALME-3M melanoma; 10 µM
  growth: 128%
MDA-MB-231 breast; 10 µM
  growth: 117%
RXF 393 renal; 10 µM unless noted
  growth: 144%
SF-268 CNS; 10 µM
  growth: 132%
SF-295 CNS; 10 µM
  growth: 113%
SF-539 CNS; 10 µM
  growth: 99.3%
UACC-257 melanoma; 10 µM
  growth: 119%
M14 melanoma; 10 µM
  growth: 103%

## COc1cccc2c1C(=O)c1c(O)c3c(c(O)c1C2=O)C[C@@](O)(C(=O)CO)C[C@@H]3OC1CC(N)C(O)C(C)O1 (stereo not given in full)
NCI-H226 lung; 0.0025 µM
  growth: 84%
NCI-H226 lung; 2.5 µM
  growth: 23.1%
NCI-H226 lung; 10 µM
  growth: -18.3% (active)
NCI-H322M lung; 0.0025 µM
  growth: 86.8%
NCI-H322M lung; 1 µM
  growth: 63.4%
NCI-H322M lung; 2.5 µM
  growth: 101%
NCI-H322M lung; 10 µM
  growth: 13.9%
HOP-62 NSCLC; 0.0025 µM
  growth: 88.3%
HOP-62 NSCLC; 2.5 µM
  growth: 31.5%
HOP-62 NSCLC; 10 µM
  growth: 6.93% (active)
HOP-92 NSCLC; 0.0025 µM
  growth: 85.2%
HOP-92 NSCLC; 2.5 µM
  growth: 51%
HOP-92 NSCLC; 10 µM
  growth: -22.8% (active)
NCI-H522 lung; 0.0025 µM
  growth: 78.3%
NCI-H522 lung; 1 µM
  growth: -10.4% (active)
NCI-H522 lung; 10 µM
  growth: -38% (active)
A549/ATCC NSCLC; 0.0025 µM
  growth: 73%
A549/ATCC NSCLC; 1 µM
  growth: 33.7%
A549/ATCC NSCLC; 2.5 µM
  growth: 36.5%
A549/ATCC NSCLC; 10 µM
  growth: -30.5% (active)
786-0 renal; 0.0025 µM
  growth: 84.4%
786-0 renal; 1 µM
  growth: -14.3% (active)
786-0 renal; 2.5 µM
  growth: 26.8%
786-0 renal; 10 µM
  growth: 4.5% (active)
COLO 205 colon; 0.0025 µM
  growth: 85.8%
COLO 205 colon; 1 µM
  growth: 53.8%
COLO 205 colon; 2.5 µM
  growth: 56.7%
COLO 205 colon; 10 µM
  growth: -47.4% (active)
DU-145 prostate; 2.5 µM
  growth: -33.2% (active)
DU-145 prostate; 10 µM
  growth: 13.2%
K-562 leukemia; 0.0025 µM
  growth: 107%
K-562 leukemia; 1 µM
  growth: 32.8%
K-562 leukemia; 2.5 µM
  growth: 28.1%
K-562 leukemia; 10 µM
  growth: 2.13% (active)
MALME-3M melanoma; 0.0025 µM
  growth: 79.3%
MALME-3M melanoma; 1 µM
  growth: -17.2% (active)
MALME-3M melanoma; 2.5 µM
  growth: 30%
MALME-3M melanoma; 10 µM
  growth: -80.1% (active)
MDA-MB-231 breast; 0.0025 µM
  growth: 124%
MDA-MB-231 breast; 1 µM
  growth: 71%
MDA-MB-231 breast; 2.5 µM
  growth: 82.1%
MDA-MB-231 breast; 10 µM
  growth: 3.79% (active)
RXF 393 renal; 0.0025 µM
  growth: 107%
RXF 393 renal; 10 µM
  growth: -28.5% (active)
SF-268 CNS; 0.0025 µM
  growth: 97%
SF-268 CNS; 1 µM
  growth: 41%
SF-268 CNS; 2.5 µM
  growth: 16.7%
SF-268 CNS; 10 µM
  growth: -4.32% (active)
SF-295 CNS; 0.0025 µM
  growth: 95.8%
SF-295 CNS; 1 µM
  growth: 2.06% (active)
SF-295 CNS; 2.5 µM
  growth: -1.94% (active)
SF-295 CNS; 10 µM
  growth: -27.6% (active)
SF-539 CNS; 0.0025 µM
  growth: 97.1%
SF-539 CNS; 1 µM
  growth: 36.5%
SF-539 CNS; 2.5 µM
  growth: 32.3%
SF-539 CNS; 10 µM
  growth: -50.3% (active)
UACC-257 melanoma; 0.0025 µM
  growth: 90%
UACC-257 melanoma; 1 µM
  growth: 28.3%
UACC-257 melanoma; 2.5 µM
  growth: 42.8%
UACC-257 melanoma; 10 µM
  growth: 3.46% (active)
M14 melanoma; 0.0025 µM
  growth: 90.9%
M14 melanoma; 1 µM
  growth: 16.6%
M14 melanoma; 2.5 µM
  growth: 50.9%
